Experimental data published in the supplement of paper PMC10849652.
About 7,900 targets were measured; listed, in parts, are those with a hit and a random draw of the rest. About 0.6% of all pairs of compound and target were hits. Values without a mark were called inactive.

Compound: c1ccc([C@@H]2C[C@H]2NC2CCNCC2)cc1
Experiment: log2 fold change, soluble protein after heating vs DMSO (PISA); higher = thermal stabilisation; K562 cells, 10 uM, 30 min; active = over 0.2 and 3.5 SD of the protein, either way, in both replicates (recomputed)
In short: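 K562 cells (2×10^6 cells/mL) were treated with 10 μM compound for 30 min, and aliquots were heated for 3 min over 48°C-58°C. Pooled aliquots were extracted in PBS with 0.5% NP-40 at 4°C, and the supernatant after 21,000xg for 90 min was measured by TMTpro 16plex LC-MS/MS with channel sums equalised. Reported thermal stability, relative to control samples and from duplicates, is a log2 fold change.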

Chain of UniProt Q641Q2 (Q641Q2 whole entry, looked up): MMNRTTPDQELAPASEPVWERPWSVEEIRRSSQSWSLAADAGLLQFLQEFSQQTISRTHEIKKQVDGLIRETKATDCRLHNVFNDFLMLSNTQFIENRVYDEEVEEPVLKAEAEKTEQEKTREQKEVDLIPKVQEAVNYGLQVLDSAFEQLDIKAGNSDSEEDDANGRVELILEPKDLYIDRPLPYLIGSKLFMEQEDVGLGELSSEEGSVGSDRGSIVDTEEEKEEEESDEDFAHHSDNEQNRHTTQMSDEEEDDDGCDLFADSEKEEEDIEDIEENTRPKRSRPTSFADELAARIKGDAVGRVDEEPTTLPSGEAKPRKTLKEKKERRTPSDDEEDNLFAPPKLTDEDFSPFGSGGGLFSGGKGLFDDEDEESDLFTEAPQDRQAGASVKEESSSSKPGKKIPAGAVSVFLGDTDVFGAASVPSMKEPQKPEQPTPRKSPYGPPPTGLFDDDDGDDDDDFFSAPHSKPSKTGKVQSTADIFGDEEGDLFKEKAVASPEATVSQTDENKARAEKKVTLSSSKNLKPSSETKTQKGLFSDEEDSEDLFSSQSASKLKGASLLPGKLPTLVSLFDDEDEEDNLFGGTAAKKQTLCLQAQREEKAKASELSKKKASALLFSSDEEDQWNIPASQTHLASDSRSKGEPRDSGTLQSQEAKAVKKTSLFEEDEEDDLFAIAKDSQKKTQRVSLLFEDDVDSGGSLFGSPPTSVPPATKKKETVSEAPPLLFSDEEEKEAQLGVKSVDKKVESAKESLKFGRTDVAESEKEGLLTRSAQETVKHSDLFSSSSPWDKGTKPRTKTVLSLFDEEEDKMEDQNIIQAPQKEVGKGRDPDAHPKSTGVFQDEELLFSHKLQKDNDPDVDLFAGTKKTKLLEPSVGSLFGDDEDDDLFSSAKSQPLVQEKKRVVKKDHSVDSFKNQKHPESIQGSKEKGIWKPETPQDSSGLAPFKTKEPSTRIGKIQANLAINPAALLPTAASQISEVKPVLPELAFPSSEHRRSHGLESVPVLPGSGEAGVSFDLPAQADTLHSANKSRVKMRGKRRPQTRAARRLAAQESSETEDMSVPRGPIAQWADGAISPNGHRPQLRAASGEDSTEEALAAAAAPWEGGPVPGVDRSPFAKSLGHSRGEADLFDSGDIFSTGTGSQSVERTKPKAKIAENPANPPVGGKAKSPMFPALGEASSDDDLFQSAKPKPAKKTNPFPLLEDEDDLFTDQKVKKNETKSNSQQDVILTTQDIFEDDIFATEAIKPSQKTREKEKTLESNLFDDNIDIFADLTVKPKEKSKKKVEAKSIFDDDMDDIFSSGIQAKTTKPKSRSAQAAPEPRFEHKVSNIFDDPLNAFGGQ
Chain of UniProt Q9NQH7 (Q9NQH7 whole entry, looked up): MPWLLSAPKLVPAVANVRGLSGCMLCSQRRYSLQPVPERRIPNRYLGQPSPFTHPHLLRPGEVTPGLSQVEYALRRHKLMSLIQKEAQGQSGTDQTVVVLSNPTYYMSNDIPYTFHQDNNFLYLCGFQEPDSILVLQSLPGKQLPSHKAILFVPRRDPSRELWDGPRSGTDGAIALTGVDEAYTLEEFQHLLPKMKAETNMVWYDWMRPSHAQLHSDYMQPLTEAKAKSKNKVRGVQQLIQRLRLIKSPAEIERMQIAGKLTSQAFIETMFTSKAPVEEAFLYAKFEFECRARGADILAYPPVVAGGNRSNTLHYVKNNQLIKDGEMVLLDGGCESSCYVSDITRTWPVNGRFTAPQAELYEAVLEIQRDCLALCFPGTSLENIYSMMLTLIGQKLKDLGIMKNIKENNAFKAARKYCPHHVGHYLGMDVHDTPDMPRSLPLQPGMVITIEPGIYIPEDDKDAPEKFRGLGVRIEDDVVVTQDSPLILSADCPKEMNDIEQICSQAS
Chain of UniProt Q6NXR4 (Q6NXR4 whole entry, looked up): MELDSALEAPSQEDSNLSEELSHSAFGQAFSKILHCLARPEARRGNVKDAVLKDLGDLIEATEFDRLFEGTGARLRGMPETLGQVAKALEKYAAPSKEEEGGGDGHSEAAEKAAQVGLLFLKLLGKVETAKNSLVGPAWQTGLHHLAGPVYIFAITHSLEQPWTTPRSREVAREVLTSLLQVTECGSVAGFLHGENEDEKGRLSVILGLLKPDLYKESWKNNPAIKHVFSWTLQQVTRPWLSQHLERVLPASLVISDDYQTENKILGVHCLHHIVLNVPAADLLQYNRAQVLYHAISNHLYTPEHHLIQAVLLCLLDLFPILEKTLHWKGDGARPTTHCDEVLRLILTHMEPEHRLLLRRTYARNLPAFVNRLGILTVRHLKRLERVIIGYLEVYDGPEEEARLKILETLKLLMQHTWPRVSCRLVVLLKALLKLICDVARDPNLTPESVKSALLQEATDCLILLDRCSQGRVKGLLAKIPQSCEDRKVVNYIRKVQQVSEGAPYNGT
Chain of UniProt O00220 (O00220 whole entry, looked up): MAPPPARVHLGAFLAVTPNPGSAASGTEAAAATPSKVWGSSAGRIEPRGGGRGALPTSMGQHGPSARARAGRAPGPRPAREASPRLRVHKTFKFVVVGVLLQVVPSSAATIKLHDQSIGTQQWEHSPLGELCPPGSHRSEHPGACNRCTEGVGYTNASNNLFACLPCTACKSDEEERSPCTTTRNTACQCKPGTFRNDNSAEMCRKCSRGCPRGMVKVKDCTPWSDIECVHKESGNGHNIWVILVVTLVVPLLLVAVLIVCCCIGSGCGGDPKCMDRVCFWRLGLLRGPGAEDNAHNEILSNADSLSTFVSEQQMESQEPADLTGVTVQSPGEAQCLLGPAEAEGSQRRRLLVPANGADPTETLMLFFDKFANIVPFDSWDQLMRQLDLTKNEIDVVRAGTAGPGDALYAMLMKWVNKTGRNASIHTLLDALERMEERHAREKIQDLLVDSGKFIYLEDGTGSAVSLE
Chain of UniProt A0PJW6 (A0PJW6 whole entry, looked up): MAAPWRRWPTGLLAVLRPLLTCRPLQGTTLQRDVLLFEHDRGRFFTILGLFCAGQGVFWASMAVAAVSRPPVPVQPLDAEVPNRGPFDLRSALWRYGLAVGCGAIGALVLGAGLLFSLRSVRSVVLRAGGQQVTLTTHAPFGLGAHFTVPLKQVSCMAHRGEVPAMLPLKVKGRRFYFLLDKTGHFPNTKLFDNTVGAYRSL
Chain of UniProt Q96AJ9 (Q96AJ9 whole entry, looked up): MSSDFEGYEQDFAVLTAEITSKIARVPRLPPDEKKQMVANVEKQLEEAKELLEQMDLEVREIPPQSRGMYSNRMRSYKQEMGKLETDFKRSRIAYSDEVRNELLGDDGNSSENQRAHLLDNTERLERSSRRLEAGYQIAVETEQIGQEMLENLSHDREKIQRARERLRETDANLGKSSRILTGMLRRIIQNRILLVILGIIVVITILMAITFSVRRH
Chain of UniProt Q9UGM6 (Q9UGM6 whole entry, looked up): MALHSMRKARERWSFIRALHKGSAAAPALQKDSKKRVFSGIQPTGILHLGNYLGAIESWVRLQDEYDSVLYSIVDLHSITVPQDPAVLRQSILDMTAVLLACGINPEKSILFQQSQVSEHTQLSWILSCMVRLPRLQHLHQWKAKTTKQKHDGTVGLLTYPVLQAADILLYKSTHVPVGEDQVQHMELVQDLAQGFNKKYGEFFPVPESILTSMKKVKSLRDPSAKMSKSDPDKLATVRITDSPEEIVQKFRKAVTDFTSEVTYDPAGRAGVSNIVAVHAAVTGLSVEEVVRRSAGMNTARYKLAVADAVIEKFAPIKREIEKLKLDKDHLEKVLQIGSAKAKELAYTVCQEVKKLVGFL
Chain of UniProt P61960 (P61960 whole entry, looked up): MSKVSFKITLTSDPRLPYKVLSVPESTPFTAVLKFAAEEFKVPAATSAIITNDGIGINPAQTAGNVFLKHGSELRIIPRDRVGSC
Chain of UniProt Q96AX1 (Q96AX1 whole entry, looked up): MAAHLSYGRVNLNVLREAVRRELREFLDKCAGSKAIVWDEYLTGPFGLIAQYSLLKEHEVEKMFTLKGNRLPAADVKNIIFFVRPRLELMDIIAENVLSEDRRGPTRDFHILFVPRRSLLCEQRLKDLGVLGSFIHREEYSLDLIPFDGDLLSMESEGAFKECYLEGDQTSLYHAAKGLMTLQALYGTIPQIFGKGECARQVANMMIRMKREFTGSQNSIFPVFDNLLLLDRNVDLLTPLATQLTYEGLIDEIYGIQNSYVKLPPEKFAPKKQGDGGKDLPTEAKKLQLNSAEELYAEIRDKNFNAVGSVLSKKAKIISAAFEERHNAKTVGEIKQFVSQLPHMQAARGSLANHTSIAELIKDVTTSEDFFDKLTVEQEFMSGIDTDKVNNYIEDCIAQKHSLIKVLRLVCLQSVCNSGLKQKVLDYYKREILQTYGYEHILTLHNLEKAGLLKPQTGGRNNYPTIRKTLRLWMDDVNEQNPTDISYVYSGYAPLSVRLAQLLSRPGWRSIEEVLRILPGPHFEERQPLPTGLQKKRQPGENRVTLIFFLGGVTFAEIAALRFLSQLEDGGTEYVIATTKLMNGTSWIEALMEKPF
Chain of UniProt Q16881 (Q16881 whole entry, looked up): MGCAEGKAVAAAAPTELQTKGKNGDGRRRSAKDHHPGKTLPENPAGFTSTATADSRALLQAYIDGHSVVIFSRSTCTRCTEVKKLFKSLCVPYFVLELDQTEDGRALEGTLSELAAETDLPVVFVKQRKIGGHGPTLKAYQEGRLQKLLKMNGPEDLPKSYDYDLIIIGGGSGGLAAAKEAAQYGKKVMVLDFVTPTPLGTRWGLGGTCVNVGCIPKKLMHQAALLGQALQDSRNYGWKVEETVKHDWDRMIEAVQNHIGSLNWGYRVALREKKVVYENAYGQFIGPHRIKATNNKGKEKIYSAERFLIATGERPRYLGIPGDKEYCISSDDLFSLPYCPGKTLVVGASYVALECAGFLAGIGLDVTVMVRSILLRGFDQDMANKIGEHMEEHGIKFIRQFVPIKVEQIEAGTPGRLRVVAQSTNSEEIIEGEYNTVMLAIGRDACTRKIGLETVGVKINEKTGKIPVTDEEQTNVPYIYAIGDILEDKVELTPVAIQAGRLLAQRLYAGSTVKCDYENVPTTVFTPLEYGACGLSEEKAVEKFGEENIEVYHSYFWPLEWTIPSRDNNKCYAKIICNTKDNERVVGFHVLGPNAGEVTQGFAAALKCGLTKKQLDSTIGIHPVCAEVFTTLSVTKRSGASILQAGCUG

| Target | log2 fold change |
| --- | --- |
| XPNPEP3 (UniProt Q9NQH7) | 0.006 |
| WDR75 (UniProt Q8IWA0) | -0.089 |
| UFM1 isoform 2 (UniProt P61960) | -0.048 |
| TXNRD1 (UniProt Q16881) | -0.032 |
| TUBA4A (UniProt P68366) | -0.076 |
| TMEM223 (UniProt A0PJW6) | -0.024 |
| VTI1A (UniProt Q96AJ9) | 0.07 |
| VPS33A (UniProt Q96AX1) | -0.041 |
| WARS2 (UniProt Q9UGM6) | 0.06 |
| TTI2 (UniProt Q6NXR4) | 0.041 |
| TNFRSF10A (UniProt O00220) | 0.01 |
| WASHC2A (UniProt Q641Q2) | 0.033 |
